# Assay results taken from PubChem BioAssay.
# A number with no mark means an inactive call. Activity calls are given as the source filed them.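 How the source made its calls: active means normalized viability below 100% at a tested concentration; inactive means the rest.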
# Assay: drug combination growth inhibition, ovarian cancer – cell-based, oncology-focused library, rucaparib conditional, profiling panel (AID 1508598)
# Conditions: patient-derived ovarian cancer cells, CellTiter-Glo viability, 144 h, hits give low values
# [1] = at 0.000305 µM, OCI-C5x cells, with rucaparib 10 µM, 100% = cells with rucaparib alone
# [2] = at 0.000305 µM, OCI-C5x cells, without rucaparib
# [3] = at 0.000305 µM, OCI-P5x cells, with rucaparib 20 µM, 100% = cells with rucaparib alone
# [4] = at 0.000305 µM, OCI-P5x cells, without rucaparib
# [5] = at 0.00122 µM, OCI-C5x cells, with rucaparib 10 µM, 100% = cells with rucaparib alone
# [6] = at 0.00122 µM, OCI-C5x cells, without rucaparib
# [7] = at 0.00122 µM, OCI-P5x cells, with rucaparib 20 µM, 100% = cells with rucaparib alone
# [8] = at 0.00122 µM, OCI-P5x cells, without rucaparib
# [9] = at 0.00488 µM, OCI-C5x cells, with rucaparib 10 µM, 100% = cells with rucaparib alone
# [10] = at 0.00488 µM, OCI-C5x cells, without rucaparib
# [11] = at 0.00488 µM, OCI-P5x cells, with rucaparib 20 µM, 100% = cells with rucaparib alone
# [12] = at 0.00488 µM, OCI-P5x cells, without rucaparib
# [13] = at 0.0195 µM, OCI-C5x cells, with rucaparib 10 µM, 100% = cells with rucaparib alone
# [14] = at 0.0195 µM, OCI-C5x cells, without rucaparib
# [15] = at 0.0195 µM, OCI-P5x cells, with rucaparib 20 µM, 100% = cells with rucaparib alone
# [16] = at 0.0195 µM, OCI-P5x cells, without rucaparib
# [17] = at 0.0781 µM, OCI-C5x cells, with rucaparib 10 µM, 100% = cells with rucaparib alone
# [18] = at 0.0781 µM, OCI-C5x cells, without rucaparib
# [19] = at 0.0781 µM, OCI-P5x cells, with rucaparib 20 µM, 100% = cells with rucaparib alone
# [20] = at 0.0781 µM, OCI-P5x cells, without rucaparib
# [21] = at 0.313 µM, OCI-C5x cells, with rucaparib 10 µM, 100% = cells with rucaparib alone
# [22] = at 0.313 µM, OCI-C5x cells, without rucaparib
# [23] = at 0.313 µM, OCI-P5x cells, with rucaparib 20 µM, 100% = cells with rucaparib alone
# [24] = at 0.313 µM, OCI-P5x cells, without rucaparib
# [25] = at 1.25 µM, OCI-C5x cells, with rucaparib 10 µM, 100% = cells with rucaparib alone
# [26] = at 1.25 µM, OCI-C5x cells, without rucaparib
# [27] = at 1.25 µM, OCI-P5x cells, with rucaparib 20 µM, 100% = cells with rucaparib alone
# [28] = at 1.25 µM, OCI-P5x cells, without rucaparib
# [29] = at 5 µM, OCI-C5x cells, with rucaparib 10 µM, 100% = cells with rucaparib alone
# [30] = at 5 µM, OCI-C5x cells, without rucaparib
# [31] = at 5 µM, OCI-P5x cells, with rucaparib 20 µM, 100% = cells with rucaparib alone
# [32] = at 5 µM, OCI-P5x cells, without rucaparib
structure (smiles),measurement,setting,value
CC(C)C[C@H](NP(=O)(O)O[C@@H]1O[C@@H](C)[C@H](O)[C@@H](O)[C@H]1O)C(=O)N[C@@H](Cc1c[nH]c2ccccc12)C(=O)O,viability,[1],124%
same,viability,[2],113%
same,viability,[3],105%
same,viability,[4],99.9% (active)
same,viability,[5],127%
same,viability,[6],113%
same,viability,[7],97.2% (active)
same,viability,[8],103%
same,viability,[9],127%
same,viability,[10],116%
same,viability,[11],104%
same,viability,[12],96.5% (active)
same,viability,[13],122%
same,viability,[14],106%
same,viability,[15],101%
same,viability,[16],93.9% (active)
same,viability,[17],121%
same,viability,[18],107%
same,viability,[19],99.3% (active)
same,viability,[20],96.3% (active)
same,viability,[21],124%
same,viability,[22],103%
same,viability,[23],98.1% (active)
same,viability,[24],98.7% (active)
same,viability,[25],132%
same,viability,[26],117%
same,viability,[27],94.3% (active)
same,viability,[28],91.1% (active)
same,viability,[29],123%
same,viability,[30],104%
same,viability,[31],88.8% (active)
same,viability,[32],92% (active)
CC1(C)O[C@@H]2C[C@H]3[C@@H]4CCC5=CC(=O)C=C[C@]5(C)[C@]4(F)[C@H](O)C[C@]3(C)[C@@]2(C(=O)CO)O1,viability,[1],108%
same,viability,[2],124%
same,viability,[3],97.2% (active)
same,viability,[4],122%
same,viability,[5],116%
same,viability,[6],123%
same,viability,[7],101%
same,viability,[8],116%
same,viability,[9],106%
same,viability,[10],117%
same,viability,[11],96.8% (active)
same,viability,[12],110%
same,viability,[13],105%
same,viability,[14],122%
same,viability,[15],92.8% (active)
same,viability,[16],107%
same,viability,[17],108%
same,viability,[18],120%
same,viability,[19],92.1% (active)
same,viability,[20],110%
same,viability,[21],105%
same,viability,[22],114%
same,viability,[23],90.6% (active)
same,viability,[24],106%
same,viability,[25],109%
same,viability,[26],108%
same,viability,[27],84% (active)
same,viability,[28],97.8% (active)
same,viability,[29],109%
same,viability,[30],99.9% (active)
same,viability,[31],78.5% (active)
same,viability,[32],90.4% (active)
CCC(C)(C)C(=O)O[C@@H]1C[C@@H](C)C=C2C=C[C@H](C)[C@@H](CC[C@@H]3C[C@@H](O)CC(=O)O3)[C@H]21,viability,[1],109%
same,viability,[2],119%
same,viability,[3],102%
same,viability,[4],113%
same,viability,[5],108%
same,viability,[6],113%
same,viability,[7],110%
same,viability,[8],115%
same,viability,[9],112%
same,viability,[10],110%
same,viability,[11],96.9% (active)
same,viability,[12],110%
same,viability,[13],95.4% (active)
same,viability,[14],112%
same,viability,[15],94.2% (active)
same,viability,[16],101%
same,viability,[17],76.6% (active)
same,viability,[18],70.9% (active)
same,viability,[19],72.4% (active)
same,viability,[20],66.6% (active)
same,viability,[21],36% (active)
same,viability,[22],32% (active)
same,viability,[23],13.1% (active)
same,viability,[24],14.5% (active)
same,viability,[25],24.2% (active)
same,viability,[26],27.2% (active)
same,viability,[27],7.81% (active)
same,viability,[28],7.43% (active)
same,viability,[29],8.07% (active)
same,viability,[30],7.81% (active)
same,viability,[31],5.14% (active)
same,viability,[32],3.59% (active)
O=C(/C=C/c1ccc2ccccc2n1)c1ccncc1,viability,[1],108%
same,viability,[2],116%
same,viability,[3],96% (active)
same,viability,[4],84.9% (active)
same,viability,[5],121%
same,viability,[6],120%
same,viability,[7],99.6% (active)
same,viability,[8],91.2% (active)
same,viability,[9],119%
same,viability,[10],119%
same,viability,[11],70.3% (active)
same,viability,[12],17.7% (active)
same,viability,[13],122%
same,viability,[14],130%
same,viability,[15],56.8% (active)
same,viability,[16],13.9% (active)
same,viability,[17],119%
same,viability,[18],116%
same,viability,[19],51.3% (active)
same,viability,[20],15.5% (active)
same,viability,[21],120%
same,viability,[22],112%
same,viability,[23],54.4% (active)
same,viability,[24],13.6% (active)
same,viability,[25],113%
same,viability,[26],124%
same,viability,[27],34.2% (active)
same,viability,[28],111%
same,viability,[29],3.77% (active)
same,viability,[30],128%
same,viability,[31],16.9% (active)
same,viability,[32],109%
